18 compounds from PubChem BioAssay (EPA / NIEHS) can be followed below.

The target of assay [1] is Paired box protein Pax-6 (Homo sapiens) (UniProt P26367). Nature of the assay: ATG_Pax6_CIS: Attagene CIS-FACTORIAL HepG2 Assay for human Paired Box 6 (PAX6) (AID 2282956). Conditions: HepG2 CIS-FACTORIAL PAX6 reporter transcription, RNA readout; actives raise or lower the signal. The essentials:
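Transient MRTU transfection of HepG2 → compound exposure 24 h → TriZol RNA, oligo(dT) RT → PCR, 6-FAM primer extension, HpaI cut → capillary electrophoresis; activity fitted both directions against DMSO.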

The nature of assay [2]: ATG_PXRE_CIS: Attagene CIS-FACTORIAL HepG2 Assay for human Pregnane X Receptor Element (PXRE) (AID 2282957). The following applies: HepG2 Attagene CIS-FACTORIAL PXRE reporter, mRNA; actives raise or lower the signal. In a few lines: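 Transfect HepG2 with MRTUs (cis promoter elements); dose chemical, incubate 24 h; isolate RNA, RT with oligo(dT), PCR, 6-FAM label, HpaI cut, CE. Gain/loss fit vs DMSO.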

Assay [3] can be described thus: ATG_Sox_CIS: Attagene CIS-FACTORIAL HepG2 Assay for human SRY-box transcription factor (SOX) (AID 2282960). Conditions: HepG2 Attagene cis-factorial SOX reporter, mRNA; actives raise or lower the signal. In a few lines:
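Transient MRTU transfection of HepG2; 24 h compound incubation; TriZol RNA, oligo(dT) RT, PCR, 6-FAM primer extension, HpaI cut, CE. Bidirectional fit, DMSO = baseline.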

Assay [4] in a line: ATG_SREBP_CIS: Attagene CIS-FACTORIAL HepG2 Assay for human Sterol Regulatory Element Binding (SREBP) (AID 2282962). The following applies: HepG2 Attagene cis-factorial SREBP reporter, mRNA; actives raise or lower the signal. In a few lines:
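Transfected HepG2 (cis-regulated reporter library, endogenous TFs) → compound 24 h → total RNA → oligo(dT) RT → reporter-specific PCR → FAM primer extension, HpaI cut → CE fluorescence. Fit bidirectional vs DMSO.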

In assay [5] the target is Signal transducer and activator of transcription 3 (Homo sapiens) (UniProt P40763). The assay can be described thus: ATG_STAT3_CIS: Attagene CIS-FACTORIAL HepG2 Assay for human Signal Transducer and Activator of Transcription 3 (STAT3) (AID 2282963). Conditions: HepG2, Attagene cis-factorial STAT3 reporter transcription; actives raise or lower the signal. In a few lines: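 Endogenous STAT3-responsive cis-element activity was read in transiently transfected HepG2 cells after 24 h treatment. Reporter transcripts were quantified via RT-PCR and capillary electrophoresis, with DMSO as negative control and bidirectional curve fitting.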

A short description of assay [6]: ATG_TA_CIS: Attagene CIS-FACTORIAL HepG2 Assay for human TA Basal Promoter (AID 2282964). Conditions: HepG2 Attagene CIS-factorial TA basal promoter reporter; actives raise or lower the signal. In a few lines:
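Fluorescence from labelled RT-PCR reporter fragments, separated by capillary electrophoresis, gives the signal. Cells: HepG2 transiently carrying multiple reporter units, 24 h chemical dosing. Gain or loss relative to DMSO.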

Assay [7] is described as follows: ATG_TCF_b_cat_CIS: Attagene CIS-FACTORIAL HepG2 Assay for human T-Cell-Factor with beta-catenin (TCF/b-cat) (AID 2282965). Conditions: HepG2 TCF/beta-catenin cis-reporter transcription, actives raise or lower the signal. The essentials: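 Measured: reporter mRNA in HepG2 transiently transfected with cis-promoter reporter units, 24 h after chemical addition. Fitting was bidirectional, DMSO as negative control.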

Assay [8] in a line: ATG_RORE_CIS: Attagene CIS-FACTORIAL HepG2 Assay for human RAR-related Orphan Receptor Element (RORE) (AID 2282959). The following applies: HepG2 Attagene cis-factorial RORE reporter, mRNA; actives raise or lower the signal. In a few lines: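 Cells were HepG2 carrying transfected cis-regulated reporter constructs, dosed for 24 hours. Total RNA was reverse-transcribed and reporter cDNA amplified, fluorescently labeled and sized by capillary electrophoresis. Activity was fitted bidirectionally relative to DMSO.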

In assay [9] the target is Transcription factor Sp1 (Homo sapiens) (UniProt P08047). The assay can be described thus: ATG_Sp1_CIS: Attagene CIS-FACTORIAL HepG2 Assay for human Specificity Protein 1 (Sp1) (AID 2282961). The following applies: HepG2 Sp1 cis-reporter transcription, actives raise or lower the signal. In a few lines: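 Endogenous Sp1 activity was gauged in human liver HepG2 cells bearing transfected reporter units under a cis-regulating promoter. After 24 h dosing, reporter mRNA was quantified by RT-PCR with capillary electrophoresis, and activity fitted bidirectionally versus DMSO.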

Assay [10] can be described thus: ATG_PPRE_CIS: Attagene CIS-FACTORIAL HepG2 Assay for human Peroxisome Proliferator-activated Response Element (PPRE) (AID 2282958). Conditions: HepG2 PPRE cis-element reporter, Attagene transcription factor profiling; actives raise or lower the signal. In a few lines:
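Cells are first transfected transiently with the multiplexed reporter library, then dosed for 24 h. Total RNA is reverse-transcribed, amplified, fluorescently end-labeled and HpaI-cut before capillary electrophoresis; activity is fitted bidirectionally against DMSO controls.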

Calls of active or inactive are those of the source. The calls were made as follows: active = hit-call score of the fitted dose curve at least 0.9, where 1 is the maximum; inactive = score below 0.9.

Sequence of Signal transducer and activator of transcription 3 (Homo sapiens) (P40763 whole entry, looked up): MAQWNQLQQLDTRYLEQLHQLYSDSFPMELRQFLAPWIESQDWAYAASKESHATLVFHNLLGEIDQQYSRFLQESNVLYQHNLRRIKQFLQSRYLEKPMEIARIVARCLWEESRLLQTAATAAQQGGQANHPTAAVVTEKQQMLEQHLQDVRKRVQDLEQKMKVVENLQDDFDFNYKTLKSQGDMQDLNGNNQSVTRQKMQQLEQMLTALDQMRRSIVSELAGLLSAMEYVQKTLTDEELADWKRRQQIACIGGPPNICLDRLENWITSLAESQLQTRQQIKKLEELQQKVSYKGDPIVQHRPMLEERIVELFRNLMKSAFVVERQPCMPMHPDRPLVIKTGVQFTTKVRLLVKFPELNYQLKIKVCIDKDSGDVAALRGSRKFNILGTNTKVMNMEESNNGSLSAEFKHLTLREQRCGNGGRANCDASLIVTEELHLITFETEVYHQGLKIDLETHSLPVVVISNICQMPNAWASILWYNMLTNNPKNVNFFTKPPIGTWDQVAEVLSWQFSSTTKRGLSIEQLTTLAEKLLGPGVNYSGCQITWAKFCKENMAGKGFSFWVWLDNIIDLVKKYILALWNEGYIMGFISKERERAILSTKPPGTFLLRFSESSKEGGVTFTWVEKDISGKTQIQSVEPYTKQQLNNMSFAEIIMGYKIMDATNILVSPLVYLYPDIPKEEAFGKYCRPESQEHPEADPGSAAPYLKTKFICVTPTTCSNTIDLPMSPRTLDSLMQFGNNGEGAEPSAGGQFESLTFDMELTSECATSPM
Sequence of Transcription factor Sp1 (Homo sapiens) (P08047 whole entry, looked up): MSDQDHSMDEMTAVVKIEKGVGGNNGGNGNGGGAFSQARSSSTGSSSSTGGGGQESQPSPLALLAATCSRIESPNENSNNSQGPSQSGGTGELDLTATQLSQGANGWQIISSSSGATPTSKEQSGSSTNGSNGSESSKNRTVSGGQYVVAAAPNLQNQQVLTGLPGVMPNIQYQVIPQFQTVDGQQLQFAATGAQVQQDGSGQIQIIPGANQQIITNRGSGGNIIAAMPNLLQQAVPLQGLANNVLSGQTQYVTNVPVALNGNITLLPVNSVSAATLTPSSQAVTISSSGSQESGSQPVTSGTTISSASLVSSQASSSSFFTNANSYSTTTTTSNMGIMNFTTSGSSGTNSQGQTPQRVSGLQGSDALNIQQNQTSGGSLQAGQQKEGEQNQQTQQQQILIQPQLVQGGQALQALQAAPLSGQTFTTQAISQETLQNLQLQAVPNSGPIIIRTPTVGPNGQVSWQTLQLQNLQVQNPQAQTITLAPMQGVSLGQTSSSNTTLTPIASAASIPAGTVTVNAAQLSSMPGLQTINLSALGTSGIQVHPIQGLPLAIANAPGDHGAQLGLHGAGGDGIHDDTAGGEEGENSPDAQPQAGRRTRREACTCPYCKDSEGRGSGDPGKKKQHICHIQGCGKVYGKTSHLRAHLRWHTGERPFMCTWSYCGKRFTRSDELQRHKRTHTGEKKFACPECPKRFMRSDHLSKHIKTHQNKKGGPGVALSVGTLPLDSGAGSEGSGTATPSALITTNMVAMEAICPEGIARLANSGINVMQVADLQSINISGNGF
Sequence of Paired box protein Pax-6 (Homo sapiens) (P26367 whole entry, looked up): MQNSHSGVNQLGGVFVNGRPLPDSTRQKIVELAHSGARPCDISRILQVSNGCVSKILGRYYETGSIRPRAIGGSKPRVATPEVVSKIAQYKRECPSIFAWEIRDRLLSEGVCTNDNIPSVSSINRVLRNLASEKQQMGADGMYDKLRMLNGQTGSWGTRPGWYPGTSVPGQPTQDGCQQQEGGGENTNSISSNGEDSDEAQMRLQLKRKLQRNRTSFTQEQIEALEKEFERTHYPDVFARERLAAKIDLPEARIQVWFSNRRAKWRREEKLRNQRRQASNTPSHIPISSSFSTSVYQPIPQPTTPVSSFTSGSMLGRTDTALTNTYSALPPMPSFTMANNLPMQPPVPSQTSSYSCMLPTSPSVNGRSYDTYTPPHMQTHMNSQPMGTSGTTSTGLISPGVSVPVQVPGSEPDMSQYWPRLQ

As to `CCc1ccc(C=O)cc1`, the outcome in assay [1], in assay [2], in [3], in [4], in [5] and in [6] was inactive. The result in assay [7] was inactive.
Regarding `CC(C)(C)c1n[nH]c(=S)n(N)c1=O`, the compound was classed as inactive in assay [1], in assay [8], in [3], in assay [9], in assay [4] and in [5]. In assay [7], the outcome was inactive.
One may read the AC50 as the concentration at which the activity in the assay is half-maximal. For the compound `CC(C)=CCCC(C)=CCCC(C)=CCO`, the result in assay [1], in [3], in assay [9] and in assay [7] was inactive. Further, the AC50 in [2] was 4.26 µM (active); in assay [4], 41.4 µM (active).
For the compound `NC(=O)Nc1ccc(Cl)cc1`, the outcome in assay [1], in assay [10], in assay [3], in assay [9], in assay [4] and in [5] was inactive. Also, the result in assay [6] and in [7] was inactive.
As to `CCOc1ccccc1OCC`, the compound was called inactive in assay [1], in assay [8], in assay [3], in assay [9], in assay [4] and in assay [5]. Besides, the result in [6] and in [7] was inactive.
Turning to `Nc1cc(N)cc(C(=O)O)c1`, the outcome in assay [1], in [10], in assay [8], in assay [3], in assay [4] and in assay [5] was inactive. The compound was classed as inactive in assay [6] and in [7].
With `O=C(O)c1cn(-c2ccc(F)cc2)c2cc(N3CCNCC3)c(F)cc2c1=O`, the compound was classed as inactive in assay [10], in [8], in assay [3], in assay [9], in assay [4] and in [5]. Further, the call in assay [6] and in [7] was inactive.
Turning to `CNCCCC12CCC(c3ccccc31)c1ccccc12`, the call in assay [10], in assay [8], in assay [3], in assay [9], in [4] and in [5] was inactive. Also, the outcome in assay [6] was inactive. Further, in assay [7], the half-maximal activity concentration (AC50) was 18.5 µM (active).
For the compound `C=C(C)C(=O)O`, the compound was classed as inactive in assay [2], in assay [8], in [3], in [9], in [4] and in [5]. For the same compound, the compound was classed as inactive in [6] and in assay [7].
Consider `CC(C)=CCO`, for which, in assay [2], the half-maximal activity concentration (AC50) is 47.2 µM (active). Also, the outcome in assay [8], in assay [3], in [9], in [4], in assay [5] and in assay [6] was inactive. In addition, the compound was classed as inactive in assay [7].
Consider `CCCCN`, for which the outcome in assay [10], in assay [8], in assay [3], in assay [9], in assay [4] and in assay [5] was inactive. In [7], the compound was classed as inactive.
With `Cc1cccc(Nc2ccccc2C(=O)O)c1C`, the AC50 is 14.1 µM (active) in [2], 18.2 µM (active) in assay [10] and 19.8 µM (active) in assay [7]. Further, the compound was classed as inactive in assay [8], in assay [3], in [9], in assay [4], in assay [5] and in assay [6].
As to `COc1c(Cl)c(Cl)c(Cl)c(Cl)c1Cl`, the AC50 in assay [2] was 26.2 µM (active). The call in [3], in assay [9], in assay [4], in assay [5] and in assay [7] was inactive.
As to `C=COCCOCCOCCOC=C`, the compound was classed as inactive in [2], in [10], in [8], in [3], in assay [9] and in assay [4]. Besides, the result in assay [5], in assay [6] and in [7] was inactive.
As to `Nc1ccc(S(=O)(=O)O)c(N)c1`, the compound was called inactive in [2], in assay [10], in assay [3], in assay [4], in assay [6] and in assay [7].
For the compound `CC1(C)C(=O)N(Br)C(=O)N1Cl`, the half-maximal activity concentration (AC50) in [2] is 67.5 µM (active). Also, the compound was called inactive in [8], in assay [3], in assay [9], in assay [4], in assay [5] and in assay [6]. In assay [7], the result was inactive.
Take `Nc1nc2ccc([N+](=O)[O-])cc2s1`: the AC50 in [2] was 19.8 µM (active); in assay [10], 45.6 µM (active). For the same compound, the call in [3], in assay [9], in assay [4], in assay [6] and in [7] was inactive.
For the compound `CC1=CC(=O)NS(=O)(=O)O1`, the concentration at half-maximal activity (AC50) in assay [2] is 55.8 µM (active). The call in [10], in assay [8], in [3], in assay [9], in assay [4] and in assay [5] was inactive. The call in [7] was inactive.
